The list is not random: actives were taken first. Their share in the collection is about 0.44%.
RmlCD inh mix – mixture blocks RmlC and RmlD coupled enzyme activity | RmlC/RmlD coupled enzyme inhibition, 384-well mixture HTS | inhibition, % at 5.5 µM | 0.39% of 110,000 active; in the data active = inhibition above about 30%, passing the limit was not always enough; inconclusive = no clear call, values can overlap the other calls
YopH PTP inh – YopH (Yersinia) phosphatase inhibition; fluorescence Ex485/Em525; inhibition, % (no concentration beside the values); 0.16% of 140,000 active; in the data active = inhibition above about 50%
RmlCD artifact – counter-screen for RmlC/RmlD inhibitors: fluorescence artifact | shares compounds with RmlCD inh mix | RmlC/RmlD assay fluorescence artifact counter-screen | calls only | 96% of 360 active | AID 1696; call rule not given here;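 note: compound alone with no enzyme and no substrates present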
An asterisk follows results filed as active; i = inactive; ? = inconclusive; . = no result shown; + = active, no number.

SMILES	RmlCD inh mix	YopH PTP inh	RmlCD artifact
COC(=O)Cc1c(C)c2ccc(OC(=O)c3ccco3)cc2oc1=O	+	-41	+
CCN(CC)c1ccc(C2Nc3cccc4cccc(c34)N2)c(O)c1	4	-7	.
CC(C)(C)c1ccc(NC(=O)COC(=O)c2ccc([N+](=O)[O-])s2)cc1	.	-19	.
O=C(Oc1cc2oc(=O)c3c(c2cc1Cl)CCCC3)c1ccco1	141*	-17	+
COc1cccc(/C=N/NC(=O)c2cc3c(OC)cccc3[nH]2)c1O	.	-43	+
N#Cc1c(N)n(CCOC(=O)c2cccc([N+](=O)[O-])c2)c2nc3ccccc3nc12	45*	-36	+
Cc1cc(NCCN2CCCCC2)n2c(nc3ccccc32)c1C#N	.	11	.
Cc1c(Cl)c(C(F)(F)F)nn1CC(=O)N1CCSCC1	-11	0	.
CCC(C)/C=C(C)/C=C/C1=CC2=C(Cl)C(=O)C(C)(OC(C)=O)C(=O)C2=CO1 (centres undefined)	33*	.	+
O=C(Cn1cnc2ccccc21)N/N=C/C(Br)=C/c1ccccc1	.	-13	.
CCOC(=O)c1cc2c(=O)n3ccccc3nc2n(CCCOC)c1=NC(=O)C(C)(C)C	22	-14	.
O=C(OCC(=O)N1CCN(C(=O)c2ccco2)CC1)c1cc(-c2ccco2)nc2ccccc12	30*	-37	+
NC(=O)c1ccc(-c2ncc(-c3ccccc3)o2)cc1	73*	-42	+
COC(=O)Cc1c(C)c2cc(Cl)c(OC(=O)c3ccco3)cc2oc1=O	.	-18	.
CC(Sc1nc2ccccc2s1)C(=O)N1CCOCC1 (centres undefined)	-1	-2	.
N#Cc1c(-c2ccco2)cc(-c2ccccn2)nc1N	46*	-11	+
Cc1cc(Br)c2c(c1)C(O)(N1CCCCC1C)C(=O)N2 (centres undefined)	.	-27	.
Cc1ccc(C)c(-n2c(-c3csc(C)c3C)n[nH]c2=S)c1	.	-32	.
COc1ccc(C2/C=C\CN(C(=O)C3CC3)CC(=O)N2Cc2ccc(F)cc2)cc1 (centres undefined)	6	.	.
Cc1cccnc1NC(=O)CSc1nnc(Cc2ccccc2)o1	10	-6	.
O=C(Nc1nc2ccccc2s1)c1cc(-c2ccco2)nc2ccccc12	.	23	.
O=c1c(Cl)c(N/N=C/c2ccc(Br)cc2)cnn1-c1ccccc1	.	-1	.
Cc1cccc(OCc2nnc(SCC(=O)Nc3ccc(C)c(Cl)c3)o2)c1	4	-30	.
CCN(CC(=O)N1CCCCCC1)S(=O)(=O)c1ccc(Cl)cc1	-1	13	.
Cc1ccc2c(CC(=O)NC3=NCCS3)coc2c1	4	-34	.
SMILES	RmlCD inh mix	YopH PTP inh	RmlCD artifact
CCn1c(COc2ccc(C)cc2)nnc1SCc1nc2ccccc2[nH]1	-5	11	.
COC(=O)c1cc(=O)c2cccc(OC)c2[nH]1	.	.	i
COc1cc(C(=O)Nc2sc3c(c2C(=O)NCc2ccco2)CCCC3)cc(OC)c1OC	-13	-5	.
CCN(CC)c1ccc(C(=O)OCC(=O)NCC2CCCO2)cc1 (centres undefined)	-19	-17	.
Nc1ccc(-c2nc3ccc(-c4nc5ccccc5o4)cc3[nH]2)cc1	+	-38	+
CC(=O)N1CCn2c3ccc(C)cc3c3cccc1c32	-9	-18	.
CC(C)c1cc(NCCCN2CCOCC2)n2c(nc3ccccc32)c1C#N	45*	-37	+
COc1cc(=O)n(C)c2cc(N(C)C)ccc12	80*	26	+
CC(=O)N1N=C(c2ccncc2)OC12CCCC2	-3	5	.
COc1ccc(C(=O)N/N=C/c2ccc3cccc(OCc4ccccc4)c3n2)cc1	-69	-24	i
CNC(=O)c1ccc(-c2ccc(OC)cc2)s1	85*	-3	+
O=C(NCc1ccco1)C1CCCN(S(=O)(=O)Cc2ccccc2)C1 (centres undefined)	-9	-24	.
Cc1nc2ccc(-c3nc4ccccc4o3)cc2[nH]1	6	-34	.
C=CCn1c2ccccc2c2nnc(SCN3C(=O)c4ccccc4C3=O)nc21	50*	-14	i
Cc1ccc(-c2cc(C(=O)Nc3cc(C)ccc3C)[nH]n2)c(O)c1	-12	-21	.
CCOC(=O)CC(=O)CSc1nc2c(cc1C#N)CCC2	80*	2	+
CC1CCCN(CCCNC(=O)c2coc3nc4ccccc4nc23)C1 (centres undefined)	140*	11	+
COC(=O)c1ccc(C(=O)OC)c(NC(=O)CSCc2ccccc2Br)c1	-10	-29	.
COc1ccc(C2C=C(c3ccccc3)Nc3nc(CCCO)nn32)cc1 (centres undefined)	24	-28	.
Cc1ccc2c(c1)c1ncnc(N3CCOCC3)c1n2C	.	-35	+
O=S(=O)(c1ccc(N2CCC(c3ccc(Cl)cc3)=N2)cc1)N(CCO)CCO	40*	5	+
Nc1ccc2nc(-c3ccc(Cl)cc3)[nH]c2c1	9	0	.
Cc1ccc(N(CN2CCCC2=O)C(=O)c2ccc(OC(C)C)cc2)cc1	15	-50	.
COC(=O)C1=CN(CC2CCCO2)C=C(C(=O)OC)C1c1ccccc1C(F)(F)F (centres undefined)	8	2	.
CCCCn1c(=O)nc2n(-c3ccccc3)c3ccccc3cc-2c1=O	37*	-39	+
SMILES	RmlCD inh mix	YopH PTP inh	RmlCD artifact
Cc1cc(/C=C(\C#N)C(=O)OCC(=O)Nc2ccc(OC(F)F)cc2)c(C)n1CC(C)C	.	-10	.
CC(C)CNC(=O)c1coc(=O)c(Br)c1	4	6	.
CCNC(=O)NC(=O)COC(=O)c1ccccc1SCC(=O)NC(=O)NCC	+	-34	+
CCn1c(SCc2c(F)cccc2Cl)nnc1-c1ccco1	-7	22	.
N#C/C(=C\c1cc(Cl)cc(Cl)c1O)C(=O)NC1CCCCC1	-4	-39	.
Clc1ccc(COn2nnc3ccccc32)c(Cl)c1	-3	-3	.
C=CCOC(=O)C1=C(C)NC(=O)NC1/C=C/c1ccccc1 (centres undefined)	1	-41	.
Cc1ccc2cc3c(N)[nH]nc3nc2c1	.	-12	.
COc1ccc(C2NC(=O)c3sc4nc(C)c(C(C)=O)c(-c5ccc(Cl)cc5)c4c3N2)cc1 (centres undefined)	52*	-33	+
O=C1c2ccccc2C(=O)N1CSc1nnc2c3ccccc3n(CCc3ccccc3)c2n1	-7	-18	.
COC(=O)c1ccc(NC(=O)Cn2nc(-c3ccncc3)nc2SCC(=O)Nc2nccs2)cc1	-6	-25	.
O=C(Oc1ccc2c3c(c(=O)oc2c1)CCC3)c1ccco1	187*	-26	+
O=C1CC(=O)N(CCc2ccccc2)C(=O)N1CCc1ccccc1	6	-34	.
COc1ccc(CNC(=O)CSc2ccc(Br)cc2)cc1OC	.	-27	.
c1ccc(-c2cn3c(n2)SCC3)cc1	0	-15	.
CCOC(=O)c1sc(NC(=O)CSc2nc3c(c(=O)n2-c2ccc(C)cc2)SCC3)c(C(=O)OCC)c1C	-4	-33	.
COC(=O)c1ccc(Oc2c(C)oc3c(CN4CCN(C)CC4)c(O)ccc3c2=O)cc1	40*	-35	+
CC(=O)c1ccc(-c2nc3ccccc3n2C)o1	151*	-20	+
CCNC(=O)c1cc2c(=O)n3cccc(C)c3nc2n(CCc2ccccc2)c1=N	59*	-14	+
N#CC1=C(Nc2ccccc2)SC=C(c2ccc(F)cc2)N=C1N1CCOCC1	.	7	.
CCc1nnc(SCc2ccc([N+](=O)[O-])cc2)nc1CC	6	.	.
Cc1ccc(NC(=O)C(C)Sc2nnc(-c3cccnc3)n2-c2ccccc2)cc1 (centres undefined)	-7	-1	.
COc1ccccc1Oc1c(C)oc2c(CN3CCN(C)CC3)c(O)ccc2c1=O	.	-22	.
